Assay results from article PMC8384837, “Expanding the binding specificity for RNA recognition by a PUF domain”.
Numbering of substitutions follows the chain as printed.

What was measured:
Assay in all cases: yeast three-hybrid, YBZ-1, SC-Leu-His + 0.5 mM 3-AT, 4 days
Settings in all cases: tags: N-Gal4 AD-HA kept; label: inside an RPR1-promoter hybrid RNA with tandem MS2 sites; ssRNA
[1] = biological target: PUM1 PUF domain R3-THE (Homo sapiens, UniProt Q14671 828-1176, C935T;R936H;Q939E)
Method in brief: (§1)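 Repeat regions from input (SC-Leu) and selection (SC-Leu-His + 0.5 mM 3-AT) plates were PCR-amplified and Illumina-sequenced after four days of growth. The cells were strain YBZ-1 with a LexA–MS2 coat fusion and a HIS3 reporter, co-expressing Pumilio-1 PUF domain libraries and matching RNA elements from a centromeric plasmid. The interaction score is the log change in variant frequency from input to selection, taken in log2 with a pseudocount of 1 for absent variants.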

[2] = biological target: T1, PUM1 PUF domain R6-GWI (Homo sapiens, UniProt Q14671 828-1176, N1043G;Y1044W;Q1047I)
T1 sequence: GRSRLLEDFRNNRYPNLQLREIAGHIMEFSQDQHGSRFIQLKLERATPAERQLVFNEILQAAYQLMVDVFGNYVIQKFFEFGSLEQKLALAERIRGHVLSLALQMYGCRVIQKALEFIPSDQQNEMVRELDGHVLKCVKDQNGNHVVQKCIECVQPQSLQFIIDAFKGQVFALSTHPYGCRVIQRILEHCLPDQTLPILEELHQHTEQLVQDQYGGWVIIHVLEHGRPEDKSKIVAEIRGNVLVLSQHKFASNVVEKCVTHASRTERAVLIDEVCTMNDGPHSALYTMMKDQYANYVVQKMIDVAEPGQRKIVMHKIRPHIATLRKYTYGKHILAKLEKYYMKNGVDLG
Method in brief: as §1

[3] = biological target: PUM1 PUF domain R4-CRA (Homo sapiens, UniProt Q14671 828-1176, N971C;H972R;Q975A)
Method in brief: as §1

[4] = biological target: T2, PUM1 PUF domain R6-SRD (Homo sapiens, UniProt Q14671 828-1176, N1043S;Y1044R;Q1047D)
T2 sequence: T1 sequence with G216S, W217R, I220D
Method in brief: as §1

[5] = biological target: PUM1 PUF domain R7-RNR (Homo sapiens, UniProt Q14671 828-1176, S1079R;E1083R)
Method in brief: as §1

[6] = biological target: PUM1 PUF domain R5-CNH (Homo sapiens, UniProt Q14671 828-1176, R1008N;Q1011H)
Method in brief: as §1

[7] = biological target: PUM1 PUF domain R5-RAT (Homo sapiens, UniProt Q14671 828-1176, C1007R;R1008A;Q1011T)
Method in brief: as §1

[8] = biological target: PUM1 PUF domain R8-KFL (Homo sapiens, UniProt Q14671 828-1176, N1122K;Y1123F;Q1126L)
Method in brief: as §1

[9] = biological target: PUM1 PUF domain R4-DHA (Homo sapiens, UniProt Q14671 828-1176, N971D;Q975A)
Method in brief: as §1

[10] = biological target: PUM1 PUF domain R4-LHH (Homo sapiens, UniProt Q14671 828-1176, N971L;Q975H)
Method in brief: as §1

With “GGCUAGAACUAGUGGAUCCCCCGGCGCCCGGCGGCUCGAGCCCGGGUAAGUGUAAAUAGUCUGCAUGCCGCCGGGCGCCAUGCCUGCAGGUCGACUCUAGAAAACAUG” the binding signal [1] was 2.11 log2 enrichment (interaction score), the binding signal [2] was 2.34 log2 enrichment (interaction score) and the binding signal [3] was 3.82 log2 enrichment (interaction score).

For “GGCUAGAACUAGUGGAUCCCCCGGCGCCCGGCGGCUCGAGCCCGGGUAAGUGGAAAUAGUCUGCAUGCCGCCGGGCGCCAUGCCUGCAGGUCGACUCUAGAAAACAUG”, the binding signal [4] was 4.81 log2 enrichment (interaction score).

With “GGCUAGAACUAGUGGAUCCCCCGGCGCCCGGCGGCUCGAGCCCGGGUAAGUUUAAAUAGUCUGCAUGCCGCCGGGCGCCAUGCCUGCAGGUCGACUCUAGAAAACAUG” the binding signal [5] was 5.92 log2 enrichment (interaction score).

With “GGCUAGAACUAGUGGAUCCCCCGGCGCCCGGCGGCUCGAGCCCGGGUAAGUCUAAAUAGUCUGCAUGCCGCCGGGCGCCAUGCCUGCAGGUCGACUCUAGAAAACAUG” the binding signal [5] was 4.72 log2 enrichment (interaction score).

For “GGCUAGAACUAGUGGAUCCCCCGGCGCCCGGCGGCUCGAGCCCGGGUAAGUGUUAAUAGUCUGCAUGCCGCCGGGCGCCAUGCCUGCAGGUCGACUCUAGAAAACAUG”, the binding signal [6] was 2.78 log2 enrichment (interaction score) and the binding signal [7] was 1.36 log2 enrichment (interaction score).

In the case of “GGCUAGAACUAGUGGAUCCCCCGGCGCCCGGCGGCUCGAGCCCGGGUAAGCGUAAAUAGUCUGCAUGCCGCCGGGCGCCAUGCCUGCAGGUCGACUCUAGAAAACAUG”, the binding signal [8] is reported as 4.76 log2 enrichment (interaction score).

In the case of “GGCUAGAACUAGUGGAUCCCCCGGCGCCCGGCGGCUCGAGCCCGGGUAAGUGUCAAUAGUCUGCAUGCCGCCGGGCGCCAUGCCUGCAGGUCGACUCUAGAAAACAUG”, the binding signal [7] is reported as 3.06 log2 enrichment (interaction score).

In the case of “GGCUAGAACUAGUGGAUCCCCCGGCGCCCGGCGGCUCGAGCCCGGGUAAGUGUACAUAGUCUGCAUGCCGCCGGGCGCCAUGCCUGCAGGUCGACUCUAGAAAACAUG”, the binding signal [9] is reported as 5.96 log2 enrichment (interaction score).

In the case of “GGCUAGAACUAGUGGAUCCCCCGGCGCCCGGCGGCUCGAGCCCGGGUAAGUGUAUAUAGUCUGCAUGCCGCCGGGCGCCAUGCCUGCAGGUCGACUCUAGAAAACAUG”, the binding signal [10] is reported as 4.06 log2 enrichment (interaction score).
